TDP1 cell CPT – DT40-hTDP1 cell growth loss with CPT; Potency, µM (series often up to 46.2 µM), for the others: at the top dose activity change, negative = growth inhibition, usual class: inhibitors; chicken DT40 Tdp1-/-;hTDP1 cells + 20 nM CPT, ATP luminescence, 48 h; 420,000 tested, 12% active; also: potency is read from the fitted curve at half-maximal effect; nearly all actives have a fitted effect of over 55% in size
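Chicken DT40 Tdp1-/- cells stably complemented with human TDP1 were seeded at 400 cells/well in medium containing 20 nM camptothecin, exposed to pin-transferred compounds, and grown at 37 °C for at least 48 hr. Viability was read as ATP luminescence.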
HT1080 IDH1KD tx – toxicity to HT-1080 IDH1 knockdown cells (counter line) | HT-1080 IDH1 knockdown viability, ATP luminescence, 48 h | Potency, µM (top dose mostly 46.1 µM), for inactives: at the top dose activity, negative = toxicity, actives largely listed as cytotoxic | 360,000 tested, 2% active;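 also: potency is read from the fitted curve at half-maximal effect; 0% = DMSO wells and -100% = cell-free medium wells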
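% activity derives from luminescence (CellTiter-Glo), normalised to DMSO and no-cell wells. HT-1080-IDH1KD cells, 750/well, had 48 h compound exposure at 37 °C.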
ELG1 DNA repair – blocks ELG1-dependent DNA repair in HEK293T cells. AID 504467. Potency, µM (series often up to 46.1 µM), for the others: at the top dose activity change, negative = inhibition, hits mostly inhibitors. HEK293T ELG1-luciferase reporter, luminescence, 16 h; DNA damage induced by 5-fluorouridine. 330,000 tested, 2.3% active; also: potency is read from the fitted curve at half-maximal effect; nearly all actives have a fitted effect of over 55% in size
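Overnight (16 hr) co-exposure of 2,000 cells/well to 5-fluorouridine and compound at 37 °C preceded detection. Luciferase was quantified via ONE-Glo luminescence; loss of signal denotes inhibition.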
HT1080NT lethal – kills 2HG-producing HT-1080-NT fibrosarcoma cells; HT-1080-NT fibrosarcoma viability, CellTiter-Glo ATP luminescence, 48 h; Potency, µM (titrated, usually from 46.1 µM), for the others: top-dose activity, negative = less viability, most hits filed as cytotoxic; 360,000 tested, 1.6% active; AID 686970;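 also: NT is the 2HG producing partner of a matched IDH1 knockdown line; potency is read from the fitted curve at half-maximal effect; 0% = DMSO-treated cells and -100% = media-only wells without cells; nearly all actives have a fitted effect of over 55% in size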
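HT-1080-NT; 750 cells/well; 5% FBS RPMI; 48 h compound, 37 degrees C; CellTiter-Glo luminescence; curve fitting and curve-class assignment.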
TDP1 cell noCPT – qHTS for Inhibitors of human tyrosyl-DNA phosphodiesterase 1 (TDP1): qHTS in cells in absence of CPT. DT40 Tdp1-/- hTDP1 cells, no CPT, ATP luminescence, 48 h. Potency, µM (doses to about 46.2 µM), inactives show at the top dose activity change, negative = growth inhibition, actives largely listed as inhibitors. 420,000 tested, 15% active. AID 686978, 2013; also: potency is read from the fitted curve at half-maximal effect; nearly all actives have a fitted effect of over 55% in size
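DT40 Tdp1-/-;hTDP1 cells, no CPT (DMSO vehicle only), 400 cells/well; compounds pin-transferred; ≥48 hr, 37 °C; CellTiter-Glo 30 min RT dark, luminescence read.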
IL-1B inflam inh – inhibitors of inflammasome signaling (IL-1 beta secretion). THP-1 LPS/ATP IL-1B secretion, AlphaLISA, 16 h; stronger effect = lower value. activity change, % at 57.5 µM. 360,000 tested, 4.7% active. AID 743279; in the data active = activity change below about -50%; inconclusive = mostly about -30% to -49%
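Secreted IL-1B measured by AlphaLISA bead assay after 16 h compound exposure of THP-1 cells; compounds (final up to 57.5 uM) added 1 h before LPS (250 ng/mL) and ATP (1.25 mM) stimulation; lower signal means less secretion.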
Active calls of the source: *; ? = inconclusive; . = no result given; ! = repeats disagree; [ ] = remark or other dose. Only some compounds are listed: those with a hit (about 19% of all), similar ones and a draw of the others. Unless noted, calls follow the shape of the dose curve; as a rule, active = well fitted curve in the direction sought with a large enough effect; inconclusive = small, poorly fitted or top-dose-only effect, or another doubt; inactive = no such curve, though single readings can be large; an effect the other way counts as inactive or inconclusive. Unless noted, % is scaled to controls: 0 for no effect and ±100 for the full control effect.

SMILES	TDP1 cell CPT	HT1080 IDH1KD tx	ELG1 DNA repair	HT1080NT lethal	TDP1 cell noCPT	IL-1B inflam inh
COc1cccc(C(N)c2nc(-c3csc4ccccc34)cs2)c1 (stereo not given)	3.7µM*	?	.	?	2.9µM*	74
CC(=O)c1ccc(S(=O)(=O)N2CCN(C(C)C(=O)N(C)Cc3ccccc3)CC2)cc1 (stereo not given)	?	-3%	-12%	0%	?	9
O=C(CCNc1ccc(Cc2ccncc2)cc1)c1ccc([N+](=O)[O-])cc1	23µM*	?	-4%	?	?	-17
Cc1ccc(NC(=O)CN2C(=O)CCc3cc(S(=O)(=O)N4CCOCC4)ccc32)cc1N(C)C	-8%	.	.	.	3%	.
CCN(CC)CCNC(=O)C(=O)NCC(c1ccc2c(c1)OCO2)N1CCOCC1 (stereo not given)	3%	.	.	.	-6%	.
Cc1ccc(NC(=O)C(OC(=O)c2ccc(NC(N)=O)cc2)c2ccccc2)cc1Cl (stereo not given)	?	?	-19%	?	?	-53*
N#Cc1ccccc1NC(=O)CSc1n[nH]c(=O)n1C1CC1	12%	-1%	0%	1%	-5%	-24
COc1ccc(-n2nc([N+](=O)[O-])c(=NCCc3ccc(Cl)cc3)n2O)cc1	?	-1%	10%	4%	?	-28
C[n+]1nc(Nc2ccccc2)sc1-c1ccc(O)cc1	?	3%	7%	?	-29%	-15
CCCC(CNC(C)=O)(C1=CCCCC1)c1ccccc1 (stereo not given)	18µM*	2%	.	1%	13µM*	19
CC(=O)c1cccc(S(=O)(=O)NCCC(=O)O)c1	38%	0%	1%	2%	10%	-2
COc1ccccc1N1CCN(Cc2nc(-c3cc(OC)c(OC)c(OC)c3)no2)CC1	23µM*	.	.	.	18µM*	.
O=C(C[C@H]1C/C=C\CC[C@H](Cc2ccc(F)cc2)C(=O)OC[C@@H](Cc2c[nH]c3ccccc23)NC1=O)NCCO	?	1%	-2%	0%	?	7
CCOc1cc(N2CCOCC2)c(OCC)cc1NC(=O)c1ccccc1	21µM*	9%	?	16%	16µM*	-18
COc1ccc(O)c(C(=O)c2cc(C(=O)NCCc3ccccc3)c(=O)n(CCc3ccccc3)c2)c1	18µM*	1%	?	3%	15µM*	-14
COc1cccc(/C=C(/C(=O)OCC(=O)NC2CCCC(C)C2C)c2ccccc2)c1 (stereo not given)	?	?	?	?	21µM*	-65*
COC(=O)c1c(SCC(=O)Nc2cc(C)cc(C)c2)[nH]c2ccccc2c1=O	23µM*	.	.	.	?	.
COc1ccc(NC(=O)CSc2nc3ccc(OC)cc3[nH]2)cc1	-7%	0%	-1%	0%	-4%	0
Cc1ccc(Nc2nc3ccccc3o2)cc1F	8.2µM*	-21%	?	-26%	10µM*	35
COc1ccc2nc(N3CCCC(C(=O)NCCCN4C(C)CCCC4C)C3)sc2c1 (stereo not given)	10%	-18%	?	-6%	-23%	-70*
CC(C)N(Cc1ccccc1)C(=O)CN1C(=O)COc2ccc(S(=O)(=O)N3CCCCCC3)cc21	15µM*	-5%	-27%	-12%	13µM*	-21
CCOC(=O)N1CCN(S(=O)(=O)c2ccc(Br)s2)CC1	?	5%[9.24 µM]	0%	-7%	13µM*	15

High-throughput results: PubChem BioAssay, National Center for Advancing Translational Sciences (NCATS)
